Assay in all cases: NCI-60 one-dose screen, 48 h (100 = growth as untreated, 0 = no growth, -100 = all killed)
Holding throughout (details): 10 µM unless noted

Experiment [1] deals with NCI-H23 lung.
In experiment [2] the test system is NCI-H226 lung.
Experiment [3] relates to NCI-H322M lung.
The subject of experiment [4] is HOP-62 NSCLC.
Experiment [5] has as its system HOP-92 NSCLC.
Experiment [6] has as its system NCI-H522 lung.
For experiment [7], the system named is A549/ATCC NSCLC.
Experiment [8] has as its system 786-0 renal.
Experiment [9] relates to COLO 205 colon.
Experiment [10] has as its system DU-145 prostate.
The test system of experiment [11] is K-562 leukemia.
Experiment [12] concerns MALME-3M melanoma.
The subject of experiment [13] is MDA-MB-231 breast.
Experiment [14] concerns RXF 393 renal.
Experiment [15] concerns SF-268 CNS.
The test system of experiment [16] is SF-295 CNS.
In experiment [17] the test system is SF-539 CNS.
Experiment [18] relates to UACC-257 melanoma.
The test system of experiment [19] is M14 melanoma.
Experiment [20] deals with NCI-H460 lung.

The structures appear in SMILES notation. Several values for one entry are separate records, joined by “and”; a condition that tells them apart may be missing. Equal values may be shown once. About 83,000 compounds went through this panel and 20% of them were active in at least one assay; those are over-represented in the sample as a whole.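 In brief: 96-well plates, 48 h treatment, single concentration, percent growth endpoint.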 Activity calls are given as the source filed them. How the source made its calls: active means growth percent below 10; inactive means the rest.

On to `CCOCCC(=O)O`, for which the growth was 110% (inactive) in experiment [1]; 99.4% (inactive) in [2]; 113% (inactive) in [3]; 115% (inactive) in experiment [4]; 80.5% (inactive) in [5]; 102% (inactive) in [6]. Besides, the growth in experiment [7] was 115% (inactive); in [8], 103% (inactive); in experiment [9] it was 110% (inactive); in [10], 121% (inactive); in experiment [11], 108% (inactive); in experiment [12] it was 116% (inactive). Moreover, the growth in [13] was 105% (inactive); in experiment [14], 108% (inactive); in experiment [15], 112% (inactive); in experiment [16], 102% (inactive); in experiment [17] it was 102% (inactive); in experiment [18], 114% (inactive). Moreover, in [19], the growth was 102% (inactive).
As for `C/C(=C\c1ccccc1)C(O)C(=O)c1nc2ccc([N+](=O)[O-])cc2[nH]c1=O` (stereo unspecified), the growth in [1] is 104% (inactive); in [2] it was 88% (inactive); in experiment [3] it was 90.3% (inactive); in experiment [4], 81.4% (inactive); in experiment [20], 94.7% (inactive); in experiment [5], 78.9% (inactive). The growth in experiment [6] was 48.1% (inactive); in experiment [7] it was 85.7% (inactive); in experiment [8] it was 101% (inactive); in experiment [9], 111% (inactive); in experiment [10], 105% (inactive); in experiment [11], 85.8% (inactive). Moreover, the growth in experiment [12] was 109% (inactive); in experiment [13] it was 90.8% (inactive); in [14], 109% (inactive); in [15], 98.1% (inactive); in experiment [16] it was 93.3% (inactive); in experiment [17] it was 102% (inactive). Also, the figures for the growth in [18] and in experiment [19] were 81.2% (inactive) and 92.3% (inactive), respectively.
Consider `CCCCOC1NC(=O)NC(=O)C1(F)C(=O)OCC` (stereo unspecified), for which the growth was 79.6% (inactive) and 55.9% (inactive) in experiment [1]; 101% (inactive) and 102% (inactive) in [2]; 74% (inactive) and 67.9% (inactive) in experiment [3]; 76.9% (inactive) and 43.3% (inactive) in experiment [4]; 47.2% (inactive) and 25.6% (inactive) in experiment [20]; 67.6% (inactive) and 85.6% (inactive) in [5]. Further, the growth in experiment [6] was 80.1% (inactive); in experiment [7], 48.8% (inactive) and 46.3% (inactive); in experiment [8], 93% (inactive) and 67.6% (inactive); in experiment [9], 61.7% (inactive) and 53.9% (inactive); in experiment [10], 73% (inactive) and 51.5% (inactive); in [11] it was 88.1% (inactive) and 57.4% (inactive). The growth in [12] is 65.7% (inactive) and 65.1% (inactive); in experiment [13] it was 92.8% (inactive) and 75% (inactive); in experiment [14] it was 98.1% (inactive) and 82.7% (inactive); in [15], 98.8% (inactive) and 83.1% (inactive); in experiment [16], 94.1% (inactive) and 93.7% (inactive); in experiment [17], 11.3% (inactive) and 5.65% (active). Further, the growth in experiment [18] is 77.2% (inactive); in experiment [19] it was 71.4% (inactive) and 71.3% (inactive).
Consider `CCc1ccc(OC(=O)CCl)cc1`, for which the growth in experiment [1] is 96.7% (inactive); in experiment [2] it was 97% (inactive); in [3], 102% (inactive); in experiment [4], 110% (inactive); in experiment [5] it was 101% (inactive); in experiment [6], 102% (inactive). For the same molecule, the growth was 105% (inactive) in experiment [7]; 104% (inactive) in experiment [8]; 111% (inactive) in [9]; 102% (inactive) in experiment [10]; 102% (inactive) in [11]; 96.9% (inactive) in experiment [12]. Further, the growth in [13] was 99.4% (inactive); in experiment [14] it was 113% (inactive); in [15], 95.3% (inactive); in experiment [16], 97.8% (inactive); in experiment [17] it was 99% (inactive); in [18], 103% (inactive). Also, the growth in experiment [19] was 96.3% (inactive).
On to `COc1cc([C@@H]2c3cc4c(cc3[C@H](O)[C@H]3COC(=O)[C@@H]23)OCO4)cc(OC)c1OC`, for which the growth in experiment [1] was 12.2% (inactive) and 13.6% (inactive); in experiment [2] it was 51.8% (inactive) and 45.6% (inactive); in experiment [3], 38.9% (inactive) and 23.5% (inactive); in experiment [4], 15.7% (inactive); in [5], 37.5% (inactive) and -7.61% (active); in experiment [6], -13.6% (active) and -44.2% (active). Moreover, the growth in experiment [7] is 12.3% (inactive) and 21.2% (inactive); in experiment [8], 44.1% (inactive) and -74.9% (active); in experiment [9], -45.7% (active) and -74.4% (active); in experiment [10] it was 27.1% (inactive) and -27.4% (active); in experiment [11], 8.28% (active) and 25.4% (inactive); in [12], 7.77% (active) and 69.7% (inactive). Besides, the growth was 36.9% (inactive) and 17.5% (inactive) in experiment [13]; 39.6% (inactive) and 28.2% (inactive) in experiment [14]; 27.1% (inactive) and 24.4% (inactive) in experiment [15]; 34.1% (inactive) and -22.3% (active) in [16]; -30.4% (active) and -4.79% (active) in experiment [17]; 18.6% (inactive) and 57.2% (inactive) in experiment [18]. Also, the growth in [19] was 9.16% (active) and -73.8% (active).
Turning to `Cc1ccc(N)cc1S(=O)(=O)O`, the growth is 109% (inactive) and 107% (inactive) in [1]; 109% (inactive) in experiment [2]; 125% (inactive) and 113% (inactive) in [3]; 104% (inactive) and 112% (inactive) in experiment [4]; 93.1% (inactive) in [5]; 127% (inactive) in experiment [6]. Besides, the growth in experiment [7] is 108% (inactive) and 102% (inactive); in experiment [8] it was 107% (inactive) and 98.5% (inactive); in [9] it was 109% (inactive) and 111% (inactive); in experiment [10], 111% (inactive) and 119% (inactive); in experiment [11] it was 98.3% (inactive) and 85.5% (inactive); in [12] it was 122% (inactive) and 113% (inactive). In addition, the growth in experiment [13] is 109% (inactive); in [14] it was 124% (inactive) and 108% (inactive); in experiment [15], 101% (inactive) and 102% (inactive); in experiment [16], 111% (inactive) and 112% (inactive); in experiment [17], 104% (inactive) and 120% (inactive); in experiment [18], 117% (inactive) and 92.7% (inactive). Further, the growth in experiment [19] was 105% (inactive) and 101% (inactive).

Source of the values: PubChem BioAssay (NCI).
